# Measurements reported in the supplement of paper PMC12494721.
# Counter-ions that a name gives are not always drawn.
# Tests used:
# Settings in all cases: incubation time: 27 h, anaerobic, 37 °C;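 for the amine columns active = adjusted P below 0.05 in both replicates with a change the same way and a mean fold change under 0.8 or over 1.25; inactive = the rest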
# [1] = test system: Clostridium sporogenes DSM 1664; assay: growth (OD595) fold change vs plate DMSO controls (fold change (ratio)); higher = more growth
# In short: (§1)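 Anaerobic mGAM cultures in 96-well plates were grown for 27 h at 37 °C, and absorbance was then read at 595 nm. After blank and compound background correction with 20 µM compound solutions in water, a calibration factor of 5 gave OD. Growth is the fold change relative to the median of each plate's DMSO controls. Values are means of 2 biological replicates, with fold changes above 1.5 set to NA.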
# Escherichia coli IAI1 [2] = assay: as above
# In short: as §1
# [3] = test system: Klebsiella aerogenes DSM 30053; assay: as above
# In short: as §1
# [4] = test system: Ruminococcus gnavus DSM 108212; assay: as above
# In short: as §1
# [5] = test system: Klebsiella aerogenes DSM 30053; assay: fold change of Histamine concentration vs plate DMSO controls (fold change (ratio)); higher = more amine produced, active = hit call of the paper (significant change in both replicates, either direction)
# In short: (§2)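 Anaerobic mGAM cultures of four gut bacterial strains were grown at 37 °C for 27 h in 80 µL wells, starting at OD 0.1 before 1:1 dilution. Compounds were at 20 µM final (sweeteners 50 µM). Whole cultures were extracted with cold acetonitrile/methanol containing 0.1% formic acid and centrifuged. Amines were quantified by LC–triple-quadrupole MS (dynamic MRM) against external calibration curves and drift-corrected within batch. Each value is the fold change versus plate DMSO controls, averaged over 2 biological replicates.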
# [6] = test system: Clostridium sporogenes DSM 1664; assay: fold change of Tryptamine concentration vs plate DMSO controls (fold change (ratio)); higher = more amine produced, active = hit call of the paper (significant change in both replicates, either direction)
# In short: as §2
# [7] = test system: Ruminococcus gnavus DSM 108212; assay: as above
# In short: as §2
# Escherichia coli IAI1 [8] = assay: fold change of Putrescine concentration vs plate DMSO controls (fold change (ratio)); higher = more amine produced, active = hit call of the paper (significant change in both replicates, either direction)
# In short: as §2
# [9] = test system: Klebsiella aerogenes DSM 30053; assay: as above
# In short: as §2
# Escherichia coli IAI1 [10] = assay: fold change of Cadaverine concentration vs plate DMSO controls (fold change (ratio)); higher = more amine produced, active = hit call of the paper (significant change in both replicates, either direction)
# In short: as §2
# [11] = test system: Klebsiella aerogenes DSM 30053; assay: as above
# In short: as §2
# [12] = test system: Ruminococcus gnavus DSM 108212; assay: fold change of 2-Phenylethylamine concentration vs plate DMSO controls (fold change (ratio)); higher = more amine produced, active = hit call of the paper (significant change in both replicates, either direction)
# In short: as §2
SMILES,growth [1],growth (Escherichia coli IAI1 [2]),growth [3],growth [4],fold change of Histamine concentration [5],fold change of Tryptamine concentration [6],fold change of Tryptamine concentration [7],fold change of Putrescine concentration (Escherichia coli IAI1 [8]),fold change of Putrescine concentration [9],fold change of Cadaverine concentration (Escherichia coli IAI1 [10]),fold change of Cadaverine concentration [11],fold change of 2-Phenylethylamine concentration [12]
CCCCCCCCCCCCCCCCCCCCCC(=O)Nc1ccn([C@@H]2O[C@H](CO)[C@@H](O)[C@@H]2O)c(=O)n1 [Enocitabine] (20 µM),0.978,0.973,0.98,0.975,1.03 (inactive),0.984 (inactive),0.913 (inactive),1.01 (inactive),1.01 (inactive),1.01 (inactive),1.02 (inactive),0.866 (inactive)
C[C@@](Cc1ccc(O)c(O)c1)(NN)C(=O)O [Carbidopa] (20 µM),0.93,0.989,1.03,0.905,0.98 (inactive),1.04 (inactive),1 (inactive),1.05 (inactive),1.01 (inactive),0.994 (inactive),1 (inactive),0.963 (inactive)
CC(CN(C)C)C(C)(O)Cc1ccc(Cl)cc1 (configuration not stated) [Clobutinol hydrochloride] (20 µM),0.926,1.01,1.02,1.26,1.03 (inactive),1.02 (inactive),0.975 (inactive),0.975 (inactive),0.997 (inactive),0.965 (inactive),0.988 (inactive),0.988 (inactive)
O=c1[nH]cc(F)c(=O)[nH]1 [5-fluorouracil] (20 µM),1.2,0.87,0.897,1.21,0.728 (inactive),0.767 (inactive),0.917 (inactive),0.626 (inactive),0.961 (inactive),0.945 (inactive),0.979 (inactive),0.918 (inactive)
O=C1CN(/N=C/c2ccc(-c3ccc([N+](=O)[O-])cc3)o2)C(=O)N1 [Dantrolene sodium salt] (20 µM),1.04,0.986,0.993,0.79,0.984 (inactive),0.968 (inactive),1.01 (inactive),0.991 (inactive),0.979 (inactive),1.06 (inactive),0.99 (inactive),0.939 (inactive)
CCCc1c2oc(C(=O)O)cc(=O)c2cc2c(=O)cc(C(=O)O)n(CC)c12 [Nedocromil sodium] (20 µM),0.949,0.993,1,0.981,1.06 (inactive),0.924 (inactive),0.987 (inactive),0.999 (inactive),1.01 (inactive),1.04 (inactive),0.984 (inactive),1 (inactive)
CC(=O)OCC(=O)NCCCOc1cccc(CN2CCCCC2)c1 [Roxatidine acetate hydrochloride] (20 µM),1.02,1.06,1.01,0.677,0.958 (inactive),0.989 (inactive),0.972 (inactive),1.27 (inactive),1.01 (inactive),1.18 (inactive),1.01 (inactive),0.905 (inactive)
CCc1nn(CCCN2CCN(c3cccc(Cl)c3)CC2)c(=O)n1CCOc1ccccc1 [Nefazodone hydrochloride] (20 µM),1.05,1.01,1.17,0.822,0.853 (inactive),0.922 (inactive),0.793 (active),0.996 (inactive),0.996 (inactive),1.03 (inactive),1.03 (inactive),0.824 (inactive)
CC(C)NCC(O)COc1ccc(COCCOC(C)C)cc1 (configuration not stated) [Bisoprolol hemifumarate] (20 µM),1.1,0.975,0.97,0.79,0.965 (inactive),1.2 (inactive),1.09 (inactive),1 (inactive),0.846 (inactive),0.99 (inactive),1.13 (inactive),1.09 (inactive)
COc1cccc(N(C)C(=S)Oc2ccc3c(c2)CCCC3)n1 [Liranaftate] (20 µM),1.1,0.972,0.969,0.941,1 (inactive),0.974 (inactive),1.31 (active),0.998 (inactive),1.06 (inactive),1.01 (inactive),1.07 (inactive),1.69 (active)
COC(=O)[C@@H]1[C@H]2C[C@H]3c4[nH]c5ccccc5c4CCN3C[C@@H]2CC[C@@H]1O [Yohimbine hydrochloride] (20 µM),1.02,1.06,1.04,0.793,0.982 (inactive),1.03 (inactive),1.01 (inactive),1.05 (inactive),1.01 (inactive),0.989 (inactive),1.02 (inactive),1.01 (inactive)
